# The full list was thinned out, with hits kept by preference.
# 14-3-3 PPI: 14-3-3 gamma protein interaction modulation; inhibition, % at 40 µM; hit rate 0.19% among 160,000; FP, 14-3-3gamma / TMR-pS259-Raf peptide binding; P61981; AID 422; in the data active = inhibition above about 30%
# Target sequence (P61981 whole entry, looked up): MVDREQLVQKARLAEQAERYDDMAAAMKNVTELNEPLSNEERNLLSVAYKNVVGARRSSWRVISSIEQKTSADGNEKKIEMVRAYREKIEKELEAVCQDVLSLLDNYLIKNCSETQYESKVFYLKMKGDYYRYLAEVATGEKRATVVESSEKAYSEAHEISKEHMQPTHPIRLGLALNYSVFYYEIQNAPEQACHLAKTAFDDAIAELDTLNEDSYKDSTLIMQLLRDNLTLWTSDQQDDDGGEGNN
# Hits are given with their value; i = inactive.
SMILES,14-3-3 PPI
C=CCOc1cccc(C2Nc3ccccc3-c3nnc(SC)nc3O2)c1 (stereo not given),134
CCCOc1ccc(C2C(=O)N(C3CCCCC3)CC(=O)N2Cc2ccccc2Cl)cc1OC (stereo not given),i
O=C1c2cccc3c(NCCO)ccc(c23)C(=O)N1c1ccccc1,196
CCC(=O)Oc1ccc(C(=O)Nc2ccc(-c3nc4ccccc4[nH]3)cc2)cc1,i
COc1ccc(OC)c(C2C(C(=O)O)c3cc(OC)c(OC)cc3C(=O)N2C)c1 (stereo not given),i
O=C(O)CCCCN1C(=O)c2ccccc2C1=O,i
O=C(c1c[nH]c2ccc(S(=O)(=O)N3CCCCC3c3cccnc3)cc2c1=O)N1CCCC1 (stereo not given),i
Oc1ccc2ccccc2c1/C=N/n1cnnc1,i
CN(C)c1ccc(N=Cc2nc(-c3ccccc3)oc2O)cc1,112
N#CC(C#N)C(C#N)(C#N)C1CCCCC1=O (stereo not given),142
CCOc1ccccc1C(=O)Nc1cc(OC)ccc1OC,i
COc1ccc(-n2c(=S)[nH]c3cc(C(=O)N4CCCCC4)ccc3c2=O)c(OC)c1,i
CCSc1nnc2c(n1)OC(C1CC=C(C)CC1C)Nc1ccccc1-2 (stereo not given),i
COc1cc2ccccc2cc1C(=O)Nc1ccccc1Oc1ccccc1,i
O=C(O)c1ccc2c3c(cccc13)C(=O)N(c1ccc(Cl)cc1)C2=O,i
CC(=O)N(C)c1ccc(N2CCOCC2)c2c1C(=O)c1ccccc1C2=O,i
COC(=O)C1=CN(C(C)C)C=C(C(=O)OC)C1c1cccc(F)c1,i
O=C1c2cccc3c(N4CCCCC4)ccc(c23)C(=O)N1c1ccccc1,i
CCN1/C(=C/c2ccc3cc(OC)ccc3[n+]2CC)Sc2ccc(Cl)cc21,i
CC(C)NC(=O)N1CCOCCOCCN(C(=O)NC(C)C)CCOCCOCC1,i
COC(=O)C1=CN(CC2CCCO2)C=C(C(=O)OC)C1c1cccc(F)c1 (stereo not given),i
O=C(O)CCCN1C(=O)c2cccc3c(O)ccc(c23)C1=O,138
COc1ccc(-c2cc(C(F)(F)F)n3ncc(C(=O)Nc4cccc(C(C)=O)c4)c3n2)cc1OC,i
O=C(O)c1ccc2c(c1)C1C=CCC1C(C(=O)O)N2 (stereo not given),36
COc1ccccc1CNC(=O)c1ccc2c(=O)n(-c3cccc(C(F)(F)F)c3)c(=S)[nH]c2c1,i
SMILES,14-3-3 PPI
COCCCNC(=O)CN1C(=O)c2ccccc2C1=O,i
Nc1cc(C(F)(F)F)ccc1Oc1ccccc1Cc1ccccc1,i
CC(=O)c1c2c3c(c(Br)ccc3n(C)c1=O)C(=O)c1ccccc1-2,i
COc1ccc(Nc2c3c4c(c(Br)ccc4n(C)c2=O)C(=O)c2ccccc2-3)cc1,i
CSc1ccc(OC(=O)c2ccccc2F)cc1,i
CCOC(=O)c1ccc2c(c1)C1C=CCC1C(C(=O)O)N2 (stereo not given),i
O=C1c2cccc3c(Nc4ccccc4)ccc(c23)C(=O)N1c1ccccc1,i
CC(=O)Nc1ccc(N=Cc2c(OC(=O)c3cccc4ccccc34)ccc3ccccc23)cc1,i
O=C(COc1ccc(-c2ccccc2)cc1)Nc1ccc(F)cc1,i
CCOC(=O)C1Nc2ccc(C(=O)O)cc2C2C=CCC12 (stereo not given),i
Cc1cccc(CCN=c2c([N+](=O)[O-])nn(-c3ccc4c(c3)OCCO4)n2O)c1,72
COC(=O)CCC(=O)Nc1ccc(I)cc1C,i
COc1cc(NC(=O)C2CCCCC2)cc2sc(NC(C)=O)nc12,i
CC(C)(C)c1ccc(N2C(=O)c3ccccc3NC2c2ccc3c(c2)OCO3)cc1 (stereo not given),i
COc1ccc(N2CCN(CCNC(=O)c3cccn4c(=O)c5ccc(Cl)cc5nc34)CC2)cc1,i
CCS(=O)(=O)N1N=C(c2ccc(NS(C)(=O)=O)cc2)CC1c1ccc(C)cc1 (stereo not given),i
Cc1cc(Oc2coc3cc(OC(=O)c4cccs4)ccc3c2=O)cc(C)c1Cl,i
COCCn1c(=S)[nH]c2cc(C(=O)NCc3ccccc3Cl)ccc2c1=O,i
C=CCN(c1ccccc1)S(=O)(=O)c1ccc2[nH]cc(C(=O)NCc3ccccn3)c(=O)c2c1,i
CCOC(=O)c1c(CBr)n(C)c2cc(Br)c(OC(C)=O)cc12,i
C=C(C)n1c(=O)[nH]c2c([N+](=O)[O-])cccc21,i
CC(=O)Nc1ccc(-n2c(C=Cc3cccc([N+](=O)[O-])c3)nc3ccccc3c2=O)cc1,i
Cc1ccc(-n2cnc3cc(Nc4nnc(C)c5ccccc45)ccc32)cc1,i
CSc1nnc2c(n1)OC(c1ccc(OCC(=O)O)cc1)Nc1ccccc1-2 (stereo not given),i
Oc1ccc2ccccc2c1C=Nc1cccn2cc(-c3ccccc3)nc12,93
SMILES,14-3-3 PPI
O=C(O)c1c(Cl)nc(Cl)c([N+](=O)[O-])c1Cl,i
COc1ccc2cc3cc(C(=O)N4CCC(N5CCCCC5)CC4)oc3nc2c1,46
O=C1CCCC2=C1C1(O)C(=O)c3ccccc3C1(O)O2 (stereo not given),56
Cc1cc(Br)ccc1N=Cc1c(O)ccc2ccccc12,i
COc1ccc(NC(=O)C2CCN(S(=O)(=O)c3ccc(OC)c(OC)c3)CC2)cc1OC,i
Cc1ccc(-n2c3c(cc(C(=O)Nc4ccc(S(N)(=O)=O)cc4)c2=O)C(=O)CCC3)cc1,i
O=C(NCc1cccnc1)c1ccc(Sc2ccc(F)cc2)c([N+](=O)[O-])c1,i
Cc1c(N=Cc2cc([N+](=O)[O-])ccc2N2CCOCC2)c(=O)n(-c2ccccc2)n1C,i
Cn1c(=O)c(C(=O)NCCO)c(O)c2ccccc21,i
O=C(NCCN1CCOCC1)c1cccn2c(=O)c3cc4ccccc4cc3nc12,i
Cc1ccc(-n2nc(C(=O)N3CCN(c4ccc(Cl)cc4)CC3)c3c4ccccc4n(C)c3c2=O)cc1,i
Cc1nn(-c2ccccc2)c(Cl)c1C1Nc2ccccc2NC2=C1C(=O)CC(C)(C)C2 (stereo not given),i
COc1ccccc1N=Cc1c(O)c(C(=O)Nc2ccccc2OC)cc2ccccc12,78
CCCOc1ccc(C2/C(=C(/O)c3ccccc3)C(=O)C(=O)N2CCCN(C)C)cc1OC (stereo not given),35
CSc1nnc2c(n1)OC(c1ccc(OCc3ccccc3)cc1)Nc1ccccc1-2 (stereo not given),33
Cn1c(=O)c(Nc2ccc(Br)cc2)c2c3c(cccc31)C(=O)c1ccccc1-2,151
CCOC(=O)c1ccc(N2C(=O)c3cccc4c(Cl)ccc(c34)C2=O)cc1,i
O=C(O)CCCCCN1C(=O)c2cccc3c(N4CCCCC4)ccc(c23)C1=O,i
COC(=O)C1=C(C)NC(=S)NC1c1ccc2c(c1)OCO2 (stereo not given),i
c1ccc(SCCN2CCOCC2)cc1,i
CSc1nnc2c(n1)OC(C1CC=C(C)CC1C)Nc1ccccc1-2 (stereo not given),83
COc1ccc(Cc2cnc(NC(=O)COc3ccccc3Cl)s2)cc1,i
CCC(=O)N1c2ccc(S(=O)(=O)CCC(=O)Nc3ccc(OC)cc3)cc2CC1C (stereo not given),i
Cc1ccc(Nc2ccc3c4c(cc(=O)n3C)-c3ccccc3C(=O)c24)cc1,i
COc1ccc(-c2cc(=O)[nH]c(SCC(=O)Nc3ccc(C)cc3)n2)cc1,i
O=C(Cn1cnc2sc3c(c2c1=O)CCCC3)NCCC(=O)N1CCCC1,i

# Assay outcomes from PubChem BioAssay.
